For 35 compounds, z-score results are on record in PubChem BioAssay.

A number with no mark means an inactive call.
Note: test concentration not given here.

The first assay in a line: S. cerevisiae RM11-1a growth modifiers, primary screen, strain RM11-1a, OD600, basal, 24 h (AID 1177).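 Note: cultures grown under basal conditions with no added stressor.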 As to conditions: OD600, 24 h, higher = more signal, called active from +8 up or from −8 down.
Regarding `COCC(=C=CC[C@@H](O)c1ccc(OCCO)cc1)C[C@@H](O)c1ccccn1`, the z-score is -0.0975. Same read-out and setting: next, `COC(=O)[C@@]1(Cc2ccc(OC)cc2)[C@H]2c3cc(C(=O)N(C)C)n(Cc4ccc(C(F)(F)F)nc4)c3C[C@H]2CN1C(=O)c1ccccc1`: 0.44; `COCCCNC(=O)[C@@H]1c2ccccc2C(=O)N(Cc2ccccc2OC)[C@H]1c1ccc(CO)cc1`: -0.839; `O=C1O[C@@H](c2ccccc2)[C@@H](c2ccccc2)N2[C@@H](c3ccc(OCCO)cc3)[C@]3(C(=O)Nc4ccc(C#CCCO)cc43)[C@@H](C(=O)NC[C@H](O)c3ccccc3)[C@H]12`: 2.97. As for `O=C(O)[C@H]1C[C@H]2C(=O)N3CCC[C@H]3C(=O)N2[C@H]1c1ccc(O)cc1`, the z-score was 0.208.

Take `[N-]=[N+]=NCc1ccccc1C[C@@]1(C(=O)NCC(O)CO)N=C(c2ccc(OCCCO)cc2)O[C@@H]1c1ccccc1` (stereo partly specified): the z-score is 0.355.

The next assay can be described thus: E. coli acrAB mutant growth effects, primary screen, E. coli filamentation inducers, strain DRC39, OD650, 24 h (AID 1178).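 Note: growth measured as culture turbidity by optical density at 650 nm.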 As to conditions: higher = more signal, called active from +8 up or from −8 down.
Turning to `C#CCN1[C@@H](Cc2ccc(O)cc2)C(=O)O[C@H](Cc2ccccc2)[C@@H]1/C=C/C1CC1`, the z-score was 0.75. On the same count and under the same terms, next, `CCCCCCCCCCC(O)C1C=CC2C(=O)NC(=O)C2N1Nc1ccc(Cl)cc1Cl` (stereo unspecified): -0.801; `O=C(NCc1ccccc1)[C@@H]1c2ccccc2C(=O)N(C2Cc3ccccc3C2)[C@H]1c1ccc(CO)cc1`: 0.0426. The same measure, in the same setting: the result for `CN(C)CCCCCCNC(=O)[C@@H]1C[C@@H]2C(=O)N3CCC[C@H]3C(=O)N2[C@@H]1c1ccc(O)cc1` reads 0.966; that for `N#Cc1ccc(C(O)C2C=CC3C(=O)N(c4ccccc4)C(=O)C3N2Nc2ccccc2F)cc1` (stereo unspecified), -0.227; that for `COc1ccc([Si](C)(C)[C@@H]2[C@@H](CC(=O)N3Cc4ccccc4C[C@H]3CO)O[C@]3(C(=O)N(Cc4cccc(N5CCC5=O)c4)c4ccccc43)[C@H]2C)cc1`, 0.249.

With `CS(=O)(=O)CCOC(=O)C1=CC(CCCO)=CC(C2CC2)N(Cc2cc3c(cc2Br)OCO3)C=C1C(=O)OCCS(C)(=O)=O` (stereo unspecified), the z-score was 1.17. On the same count and under the same terms, the result for `NC(=O)N1C(=O)C2C(C1=O)C1C=C(CCCO)C2C(C2CC2)N1Cc1cc2c(cc1Br)OCO2` (stereo unspecified) reads -0.298. Consider `O=C1OCCC=C[C@H]2OC34C=CCN(CCN5CCOCC5)C(=O)[C@H]3N(CCCCCO)C(=O)[C@@H]4C12` (stereo partly specified), for which the z-score is 0.298.

Consider `CC(CO)N1C(=O)[C@@H]2C3C(=O)OCCC/C=C\[C@H]3OC23C=CCN(CCN2CCOCC2)C(=O)[C@@H]13` (stereo partly specified), for which the z-score was 0.218.

On to `CCCCCCc1nc(-c2ccc(-c3ccc(Cl)c(Cl)c3)o2)c(C)c2c1[Si](C(C)C)(C(C)C)OC2`, for which the z-score was -0.0618. On the same count and under the same terms, next, `CCOc1cc(C(O)C2C=CC3C(=O)N(c4ccccc4)C(=O)C3N2Nc2ccc(C(C)C)cc2)ccc1O` (stereo unspecified): -0.361.

On to `CCOC(=O)C1=C[C@@H](C(C)C)N(S(=O)(=O)c2ccc(C)cc2)[C@H]1c1ccccc1F`, for which the z-score is -0.77. Take `COc1cc2c(cc1O)C(c1cccs1)N(Cc1cccc(OC(F)(F)F)c1)CC2` (stereo unspecified): the z-score was -0.0378. Still for that read-out and setting: the result for `C=CCN1C(=O)[C@]2(Cc3ccccc3)N=C(c3ccc(OCCCO)cc3)O[C@@H]2c2ccccc21` reads 0.0733. Still for that read-out and setting: next, `COc1ccc([Si](C)(C)[C@@H]2[C@@H](CCn3cc(CCO)nn3)O[C@]3(C(=O)N(Cc4cccc(N5C(=O)c6cccc7cccc5c67)c4)c4ccccc43)[C@H]2C)cc1`: -0.162; `C=CCN(Cc1ccccc1)C(=O)C(c1cccs1)N(C(=O)/C=C\C(=O)O)c1ccc(CCOCCO)cc1` (stereo unspecified): 0.368; `COC(=O)c1c2oc(c1C(=O)OC)C(=O)NC1(CCCCC1)c1cn(nn1)C[C@H](Cc1ccccc1)NC(=O)N[C@H](CO)CC2`: 1.09. The same measure, in the same setting: next, `CC(=O)NCCCC[C@@H]1NC(=O)[C@H]2C[C@@H](C(=O)NCCCCCNC(=O)CS)[C@@H](c3ccc(O)cc3)N2C1=O`: -0.553; `COCCCNC(=O)[C@@]1(CCS(=O)(=O)c2ccccc2)N=C(c2ccc(OCCCO)cc2)O[C@H]1c1ccccc1N=[N+]=[N-]`: 1.28; `COc1ccc(NN2C(C(O)c3ccc(N(C)C)cc3)C=CC3C(=O)N(C4CCCCC4)C(=O)C32)cc1` (stereo unspecified): -0.723. `[N-]=[N+]=NCc1ccccc1[C@@H]1OC(c2ccc(OCCCO)cc2)=N[C@]1(CCS(=O)(=O)c1ccccc1)C(=O)N1CCCCC1`: the z-score was -0.523. Still for that read-out and setting: the result for `COC(=O)C[C@H]1O[C@@H](CCc2ccccc2)[C@@H](C)[C@@H]1[Si](C)(C)c1ccc(OC)cc1` reads -0.0089; that for `CN1C(=O)C2C=CC(C(O)c3ccccc3)N(N3CCCCC3)C2C1=O` (stereo unspecified), -1.32; that for `COC(=O)[C@@]1(Cc2ccc(OC)cc2)[C@H]2c3cc(C(=O)N4CCCC4)n(CCSCCO)c3C[C@H]2CN1C(=O)c1ccccc1`, -1.18. For the compound `COC(=O)c1c(CC[C@@H](CO)NC(=O)NCCc2c[nH]c3ccccc23)oc(C(=O)Cc2ccccc2)c1C(=O)OC`, the z-score was 1.04. Same read-out and setting: the result for `O[C@@H](Cc1ccccc1)[C@@H](/C=C/C1CC1)NCc1cccc(Cl)c1` reads 0.451; that for `CN1CCC(CCCO)=CC1c1cccs1` (stereo unspecified), 0.212. On the same count and under the same terms, the result for `CO[C@H]1O[C@H](CO)[C@@H](OC(=O)Nc2ccc(Br)cc2)[C@@H]2OC(=O)[C@H](Cc3cccc(Br)c3)C/C=C/C[C@@H](Cc3cccc(Br)c3)C(=O)O[C@@H]12` reads 0.778; that for `COCC(=C=CC[C@@H](O)c1ccc(OCCO)cc1)C[C@@H](O)c1ccccn1`, 0.0525; that for `COC(=O)[C@@]1(Cc2ccc(OC)cc2)[C@H]2c3cc(C(=O)N(C)C)n(Cc4ccc(C(F)(F)F)nc4)c3C[C@H]2CN1C(=O)c1ccccc1`, -0.22.

As to `COCCCNC(=O)[C@@H]1c2ccccc2C(=O)N(Cc2ccccc2OC)[C@H]1c1ccc(CO)cc1`, the z-score was 0.342. On to `O=C1O[C@@H](c2ccccc2)[C@@H](c2ccccc2)N2[C@@H](c3ccc(OCCO)cc3)[C@]3(C(=O)Nc4ccc(C#CCCO)cc43)[C@@H](C(=O)NC[C@H](O)c3ccccc3)[C@H]12`, for which the z-score was 0.968. Same read-out and setting: next, `O=C(O)[C@H]1C[C@H]2C(=O)N3CCC[C@H]3C(=O)N2[C@H]1c1ccc(O)cc1`: 0.408; `[N-]=[N+]=NCc1ccccc1C[C@@]1(C(=O)NCC(O)CO)N=C(c2ccc(OCCCO)cc2)O[C@@H]1c1ccccc1` (stereo partly specified): 1.39.
